Out of some 190,000 compounds screened, about 810 (0.43%) were called active. No stated cut-off is given here; in the data, active means inhibition above about 50%; inactive means the rest. The list comes from a sample in which actives are over-represented; it also holds similar structures and randomly drawn compounds.

Mannose-6-phosphate isomerase (Homo sapiens), sequence (P34949 whole entry, looked up): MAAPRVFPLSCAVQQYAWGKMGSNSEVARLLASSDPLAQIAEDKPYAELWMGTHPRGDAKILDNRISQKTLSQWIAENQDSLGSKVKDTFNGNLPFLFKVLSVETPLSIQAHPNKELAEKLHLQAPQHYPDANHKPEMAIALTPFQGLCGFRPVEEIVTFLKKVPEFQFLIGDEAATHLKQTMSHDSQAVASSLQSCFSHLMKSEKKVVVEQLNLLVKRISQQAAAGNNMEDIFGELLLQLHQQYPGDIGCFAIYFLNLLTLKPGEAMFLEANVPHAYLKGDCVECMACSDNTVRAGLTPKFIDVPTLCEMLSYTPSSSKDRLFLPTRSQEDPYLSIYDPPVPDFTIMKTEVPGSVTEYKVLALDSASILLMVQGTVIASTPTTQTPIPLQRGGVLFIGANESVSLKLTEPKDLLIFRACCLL

This assay addresses Mannose-6-phosphate isomerase (Homo sapiens) (UniProt P34949). Briefly: MPI enzyme activity inhibition – biochemical, fluorescence intensity, coupled assay, primary screen (AID 1209).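 Further: plate controls were DMSO vehicle for no effect and wells lacking substrate for full effect.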 The conditions noted are these: purified PMI enzyme, at 20 µM, active compounds read high.
The term inhibition denotes the drop in the measured response relative to a control, in per cent. In the case of `C=CCNc1nc(N2CCOCC2)c(C#N)c2c1CN(C)CC2`, the inhibition was 9.5% (inactive).
For the molecule `COc1ccc2c(c1)-c1nc(/N=C/c3ccccc3O)sc1CC2`, the inhibition is 70% (active).
On to `Cc1c(Cc2ccc3c(c2)OCO3)sc(NC(=O)c2ccccc2)c1C(N)=O`, for which the inhibition is -2.5% (inactive).
For the molecule `CCOC(=O)c1c(C)oc2ccc(O)cc12`, the inhibition was 8.3% (inactive).
As to `COc1ccc(C(O)c2nccn2Cc2ccccc2)cc1OC` (stereo not given), the inhibition was 9.1% (inactive).
On to `COc1ccc(OC)c(C2CC(=O)N3CN(c4cccc(Cl)c4)CSC3=C2C#N)c1` (stereo not given), for which the inhibition is 16.5% (inactive).
On to `Cc1cc(C(=O)c2cnc(/N=C/N(C)C)s2)c(F)cc1Cl`, for which the inhibition is 93.5% (active).
As for `O=C1CC(Sc2ncn[nH]2)C(=O)N1c1ccccc1` (stereo not given), the inhibition was 42.6% (inactive).
Consider `OC1(c2ccc3ccccc3c2)CCN(Cc2ccccc2)C1` (stereo not given), for which the inhibition was -11.8% (inactive).
With `O=[N+]([O-])c1ccc2c(c1Nc1ccccc1)=NC1(CCCCC1)N=2` the figure was 46.2% (inactive).
Take `CCOC(=O)C1=C(C)N(C)C(=O)NC1c1c(C)nn(-c2ccccc2)c1C` (stereo not given): the inhibition is -0.2% (inactive).
Regarding `COc1ccc(Nc2nc3ccc(OC)cc3s2)cc1`, the inhibition is -0.9% (inactive).
As for `COc1ccc2c(c1)-c1nc(/N=C/c3c(O)ccc4ccccc34)sc1CC2`, the inhibition is 77.9% (active).
For the molecule `COc1ccc2c(C)c(Cc3ccccc3)c(=O)oc2c1OC`, the inhibition was 0.7% (inactive).
Consider `CSc1nc2sc(-c3ccccc3)cc2c(=O)n1N`, for which the inhibition is -6.6% (inactive).
Consider `CCC(=O)Nc1ccccc1-c1nnn(CC(=O)N2c3ccccc3CC2C)n1` (stereo not given), for which the inhibition was 13% (inactive).
For `CCOC(=O)C1C(c2ccc(O)c(OCC)c2)NC(=S)NC1(O)C(F)(F)F` (stereo not given), the inhibition is -6.6% (inactive).
`C=CCn1c(NC(=O)c2ccco2)c(S(=O)(=O)c2ccccc2)c2nc3ccccc3nc21`: the inhibition is 7.1% (inactive).
Regarding `CC(=O)N1c2ccccc2C(C)(C)C2CCC(C)CC21` (stereo not given), the inhibition was 0.8% (inactive).
Turning to `Cc1ccc(/C=C2\SC(=S)N(Cc3ccccc3)C2=O)o1`, the inhibition was 18.3% (inactive).
For `CCN(CC)CCNC(=O)C1CCC(=O)N1CCc1ccccc1` (stereo not given), the inhibition was 4.7% (inactive).
Turning to `Cc1nn(C)c(C)c1C1C(C#N)=C(N)OC2=C1C(=O)CC(C)(C)C2` (stereo not given), the inhibition is -1.4% (inactive).
For the molecule `COc1ccc2nc(NC(=O)CNS(=O)(=O)c3cccs3)sc2c1`, the inhibition was 1.5% (inactive).
Then `CCC(C)(C)n1nnnc1C(c1ccc(O)cc1)N1CCc2ccccc2C1` (stereo not given), with 12.2% (inactive); and `CCCn1nnnc1NC(=O)c1ccc(C)cc1Cl`, with 54.4% (active); and `CCCCOc1ccc(-c2c(C(=O)Nc3ccccc3)c(C)[nH]c(=S)c2C#N)cc1`, with 13.9% (inactive).
In the case of `CCOc1cc(C2C(C(=O)O)c3cc(OCC)c(OCC)cc3C(=O)N2C)ccc1O` (stereo not given), the inhibition was 6% (inactive).
Consider `CCOC(=O)c1c(-c2ccc(C)cc2)csc1/N=C/N(C)C`, for which the inhibition was 12.2% (inactive).
Turning to `COc1cccc2c1C(=O)c1ccc3ccccc3c1C2=O`, the inhibition is -43.2% (inactive).
For the molecule `Cc1c(Br)c([N+](=O)[O-])nn1CC(=O)NCc1ccccn1`, the inhibition was 101% (active).
As to `CC(=O)N1N=C(c2cccc(Cl)c2)OC1c1cccc([N+](=O)[O-])c1` (stereo not given), the inhibition is 10.4% (inactive).
As for `C=CCn1c2[n+](c3ccccc3c1=O)CCCCC2`, the inhibition is 66.2% (active).
With `CCn1c(SCC(=O)N/N=C/c2cc(OC)c(O)c(OC)c2)nc2ccccc21`, the inhibition is -0.1% (inactive).
For the molecule `COC(=O)c1ccc(CN(C)S(=O)(=O)c2ccc(C)cc2)o1`, the inhibition is -1.6% (inactive).
On to `N#CC1=C(N)Oc2n[nH]c(-c3cccs3)c2C1C1C=CCCC1` (stereo not given), for which the inhibition is 2.1% (inactive).
For `Nc1nc(NC(=O)/C=C\C(=O)O)nn1-c1ccccc1`, the inhibition is -12.4% (inactive).
Consider `CC(=O)Nc1ccc(NC(=O)COc2c(C)cc(Br)cc2C)cc1`, for which the inhibition was 13.2% (inactive).
On to `COC(=O)Cn1c(=O)n(CCc2ccccc2)c(=O)c2c3c(sc21)CCCC3`, for which the inhibition was 23% (inactive).
As to `[N-]=[N+]=CC(=O)CNC(=O)[C@@H](Cc1ccccc1)N1C(=O)c2ccccc2C1=O`, the inhibition is -1.7% (inactive).
For the molecule `CC(C)NC(=O)c1onc(CSc2ccc(F)cc2)c1C(=O)O`, the inhibition was -5.1% (inactive).
For `CCOc1cc(CNc2ccc(S(N)(=O)=O)cc2)cc(Cl)c1OC`, the inhibition was 3% (inactive).
For the molecule `CN(C(=S)Nc1ccc(Oc2ccccc2)cc1)c1ccc(O)cc1`, the inhibition was 64% (active).
Consider `O=[N+]([O-])c1ccc(Sc2n[nH]c(-c3ccccc3)n2)nc1`, for which the inhibition was 16.5% (inactive).
With `Cc1ccc2[nH]c3c(c2c1)CCc1cn[nH]c1-3` the figure was 69.4% (active); with `CC(NC(=O)c1ccc(C(F)(F)F)cc1)C(c1ccccc1)N1CCOCC1` (stereo not given), -8.2% (inactive).
Consider `O=C(C1CC1)N1N=C(C2CCCCC2)CC1(O)C(F)(F)F` (stereo not given), for which the inhibition is 6.9% (inactive).
For `Cc1c(Cc2ccc3c(c2)OCO3)sc(NC(=O)c2cccc3ccccc23)c1C(N)=O`, the inhibition is 56.7% (active).
Turning to `Cc1ccc(Nc2nc(=O)c3cccnc3s2)cc1`, the inhibition is 1.7% (inactive).
Then `O=C(CN1CCCCC1)NCCNc1ccc(C(F)(F)F)cc1[N+](=O)[O-]`, with 3.9% (inactive); and `CCOc1ccc(NC(=O)NCC2CCN(c3ccc(OC)cc3)C2)cc1` (stereo not given), with 23.3% (inactive); and `CCCN1CCC(NC(=O)CCc2nnc(Cc3cc(OC)ccc3OC)o2)CC1`, with 7.2% (inactive).
As to `C/C(CC1CC(C)OC1=O)=N\NC(N)=S` (stereo not given), the inhibition is 17.6% (inactive).
Consider `OCCCc1ccc(O)c(O)c1`, for which the inhibition was 35.2% (inactive).
Then `COc1cnn(C(C)(C)C)c(=O)c1Cl`, with -0.3% (inactive); and `COC(=O)Cc1c(C(=O)OC)nnn1-c1ccc(OC(F)(F)F)cc1`, with -7.2% (inactive); and `CCOc1cc2c(C#N)c(N3CCNCC3)nc(N)c2c(N)n1`, with 65.4% (active).
For `COc1ccc(S(=O)(=O)N2CCC(C(=O)NCc3ccccn3)CC2)cc1Cl`, the inhibition is 16.7% (inactive).
With `O=c1c2ccccc2sn1-c1ccc(S(=O)(=O)N2CCCC2)cc1` the figure was 42.4% (inactive); with `Nn1c(COc2ccc(Cl)cc2)nc2ccccc2c1=O`, -0.6% (inactive); with `CCOC(=O)c1c(-c2ccc(C)s2)csc1N`, 62.1% (active).
For `Oc1cc(-c2ccccc2)c2ccccc2c1`, the inhibition is 82.6% (active).
As to `CN(C)CCCN(C(=O)COc1ccc(Cl)cc1)c1nc2ccc(F)cc2s1`, the inhibition was -8% (inactive).
Then `CCOC(=O)c1sc(N)c(C(=O)Nc2ccccc2)c1C`, with 44.4% (inactive).
With `O=C1CSC(=Nc2ccccc2)N1Cc1ccccc1`, the inhibition is 6.4% (inactive).
For `Cc1ccc(NCc2ccccc2O)c(C)c1`, the inhibition was 2.8% (inactive).
Take `CCOC(=O)c1cc(C(C)=O)c(=O)[nH]c1C`: the inhibition is 2.7% (inactive).
In the case of `COc1cc(CC(=O)OCC(=O)Nc2cc([N+](=O)[O-])ccc2F)cc(OC)c1OC`, the inhibition is 2.7% (inactive).
Consider `CC1(C)CC(CCC(=O)Nc2ccc(S(N)(=O)=O)cc2)C(=O)O1` (stereo not given), for which the inhibition is -3.1% (inactive).
With `CNC(=O)c1ccccc1F`, the inhibition is 6.4% (inactive).
With `Oc1oc(C=Nc2ccc(F)cc2F)c2ccccc12` the figure was -80.8% (inactive).
`COc1ccccc1NS(=O)(=O)c1cc(NC(=O)C(C)C)ccc1N1CCCCC1`: the inhibition was 41.2% (inactive).
In the case of `CCn1cc(C2=NCCO2)c2ccccc21`, the inhibition was 0.2% (inactive).
`CC(=O)N1CCc2cc(S(=O)(=O)CCC(=O)N3CCc4ccccc4C3)ccc21`: the inhibition is -7.9% (inactive).
Take `O=C1CCC([N+](=O)[O-])C(c2cccc(Cl)c2Cl)N1` (stereo not given): the inhibition was -4.8% (inactive).
Turning to `Cc1ccccc1NC(=O)c1sc(NC(=O)COc2ccccc2)c(C#N)c1C`, the inhibition is 5.1% (inactive).
With `Oc1ccccc1C1=Nc2ncnn2C(c2ccccc2)C1` (stereo not given) the figure was -40.5% (inactive).
With `COc1ccc(CC(=O)OCC(=O)Nc2cccnc2Cl)cc1OC`, the inhibition is -1.9% (inactive).
With `COc1ccc(C2CC2/C(C)=N/OC(=O)c2ccc(F)cc2)cc1` (stereo not given), the inhibition was 73.5% (active).
With `O=C(/C=C/c1ccccc1)Nc1cccc(C(=O)O)c1`, the inhibition was 8.9% (inactive).
Turning to `CC[n+]1ccc(C[n+]2ccccc2)c2ccccc21`, the inhibition is 96.8% (active).
With `CCOC(=O)N1CCC(n2c(SCC(=O)NCCC3=CCCCC3)nc3ccccc3c2=O)CC1`, the inhibition is 8.6% (inactive).
As for `Cc1c(Nc2nc(-c3ccc(Cl)cc3)cs2)c(=O)n(-c2ccccc2)n1C`, the inhibition is 20.6% (inactive).
Then `Cc1cc(=O)[nH]c(Nc2cccc(C(F)(F)F)c2)n1`, with -10.3% (inactive).
Then `CN(CC(=O)NC1CCCCCC1)S(=O)(=O)c1ccc2c(c1)n(C)c(=O)c(=O)n2C`, with 2.1% (inactive).
Regarding `CCCSc1nnc2nc(C)cc(C)n12`, the inhibition was -2.6% (inactive).
Then `NS(=O)(=O)c1ccc(CCNC(=O)CSc2ncnc3ccccc23)cc1`, with 7.5% (inactive); and `Cc1cc(=O)n2[nH]c(-c3ccc(F)cc3)nc2n1`, with 7.6% (inactive); and `CCCNC(=O)c1ccccc1NC(=O)c1ccccc1SC`, with 0.3% (inactive).
Regarding `CCN(CC)C(=O)c1ccc(/C=C/c2c[nH]c3ccccc23)[n+](C)c1`, the inhibition is 8.9% (inactive).
Consider `COc1ccc(C2CC2/C(C)=N/OC(=O)C2CC2)cc1` (stereo not given), for which the inhibition is 2.2% (inactive).
As for `Oc1ccc(/C=N/NC(=S)Nc2cccnc2)c(O)c1`, the inhibition is -1.2% (inactive).
Turning to `O=[N+]([O-])c1ccccc1-c1ccc(/C=N/n2cnnc2)o1`, the inhibition was 20.4% (inactive).
In the case of `O=S(=O)(Nc1ccc(Cl)cc1)c1ccc(N2CCOCC2)c(NC(=S)NC2CC2)c1`, the inhibition was 61.3% (active).
Regarding `CC1(C)C(=O)OC(c2cccn2-c2ccc([N+](=O)[O-])cc2)C2(CCCCC2)C1=O` (stereo not given), the inhibition is 6.1% (inactive).
For the molecule `Cc1cc(C)c(S(=O)(=O)/N=C2/C=C(SCC(=O)O)C(=O)c3ccccc32)cc1C`, the inhibition is -23.3% (inactive).
With `CCCCNC(=O)CC1S/C(=N/N=C/c2ccc(OC)cc2)NC1=O` (stereo not given) the figure was -7.8% (inactive).
Take `Cc1ccc(CNC(=O)CCNC(=O)c2ccco2)cc1`: the inhibition was -8.4% (inactive).
As for `COc1cc(/C=C2\NC(=S)N(C)C2=O)ccc1O`, the inhibition was -2.1% (inactive).
As to `COC(=O)c1cccc(NS(=O)(=O)c2ccc(NC(C)=O)cc2)c1C`, the inhibition is -4.2% (inactive).
With `COc1ccc(-c2nn[nH]n2)cc1OC` the figure was -5% (inactive).

The record behind these values is PubChem BioAssay AID1209 (Sanford-Burnham Center for Chemical Genomics, 2008).
